Drawing on PubChem BioAssay (NCI), this text covers growth for nine molecules.

Each structure is given as a SMILES string. Compounds without any hit were thinned out: in the full panel of roughly 83,000, 20% have a hit.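 Treatment: one concentration, 48 hours, 96-well format. Scoring: percent growth, with anything below 10 considered active.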 Unmarked numbers belong to inactive results. The source made the active and inactive calls.

Experiment in all cases: NCI-60 one-dose screen, 48 h (100 = growth as untreated, 0 = no growth, -100 = all killed)
In one experiment the test system is HCT-15 colon. To be noted: 10 µM unless noted.
The test system of a further experiment is HT29 colon. The settings on record: 10 µM unless noted.
Another experiment deals with SNB-75 CNS. The settings on record: 10 µM unless noted.
For the next experiment, the system named is SNB-19 CNS. To be noted: 10 µM unless noted.
The next experiment deals with U251 CNS. To be noted: 10 µM unless noted.
Another experiment deals with PC-3 prostate. To be noted: 10 µM unless noted.
In another experiment the test system is SK-MEL-5 melanoma. The settings on record: 10 µM unless noted.
For another experiment, the system named is UACC-62 melanoma. The settings on record: 10 µM unless noted.
In a further experiment the test system is LOX IMVI melanoma. The settings on record: 10 µM.
The subject of another experiment is EKVX NSCLC. To be noted: 10 µM unless noted.
A further experiment relates to SN12C renal. To be noted: 10 µM unless noted.
In a further experiment the test system is UO-31 renal. To be noted: 10 µM unless noted.
Another experiment relates to TK-10 renal. The settings on record: 10 µM unless noted.
A further experiment relates to ACHN renal. The settings on record: 10 µM unless noted.
A further experiment has as its system CAKI-1 renal. The settings on record: 10 µM unless noted.
For the next experiment, the system named is A498 renal. To be noted: 10 µM unless noted.
Another experiment has as its system CCRF-CEM leukemia. To be noted: 10 µM unless noted.
Another experiment deals with MOLT-4 leukemia. To be noted: 10 µM unless noted.
For another experiment, the system named is SK-MEL-2 melanoma. To be noted: 10 µM unless noted.
The next experiment concerns SK-MEL-28 melanoma. To be noted: 10 µM unless noted.

As to `CCOC(=O)c1ccc(C(C)(C)C)cc1`, the growth with HCT-15 colon is 111%; in the experiment on HT29 colon it was 109%; with SNB-75 CNS, 102%; in the experiment on SNB-19 CNS, 112%; in the experiment on U251 CNS, 97.5%; with PC-3 prostate, 105%. The growth with SK-MEL-5 melanoma is 105%; in the experiment with UACC-62 melanoma, 106%; in the experiment on LOX IMVI melanoma it was 99.8%; in the experiment with EKVX NSCLC, 114%; with SN12C renal it was 107%; in the experiment with UO-31 renal it was 89.8%. Further, the growth is 103% with TK-10 renal; 110% in the experiment on ACHN renal; 101% in the experiment on CAKI-1 renal; 114% with A498 renal; 113% in the experiment with CCRF-CEM leukemia; 87.1% in the experiment with MOLT-4 leukemia.
As to `Cn1c2ccccc2c2nnc(NCCCCO)nc21`, the growth in the experiment with HCT-15 colon is 88.9%; with HT29 colon, 102%; in the experiment on SNB-75 CNS it was 56.2%; in the experiment with SNB-19 CNS, 94.7%; in the experiment on U251 CNS, 103%; with PC-3 prostate, 100%. The growth in the experiment with SK-MEL-5 melanoma is 94.4%; in the experiment on UACC-62 melanoma, 103%; with LOX IMVI melanoma, 89.1%; in the experiment with SK-MEL-2 melanoma it was 108%; in the experiment with EKVX NSCLC it was 76.3%; in the experiment on SN12C renal, 94.3%. Moreover, the growth in the experiment on UO-31 renal is 68.4%; in the experiment on TK-10 renal it was 123%; in the experiment on ACHN renal, 87.2%; in the experiment with CAKI-1 renal, 66.4%; with A498 renal, 105%; with CCRF-CEM leukemia, 107%. Besides, the growth in the experiment with MOLT-4 leukemia is 97.7%.
In the case of `O=C(Nc1c(Cl)cc(Cl)cc1Cl)ON=C1CCCCC1`, the growth is 102% in the experiment on HCT-15 colon; 104% in the experiment with HT29 colon; 94.4% in the experiment on SNB-75 CNS; 108% in the experiment with SNB-19 CNS; 104% with U251 CNS; 114% in the experiment with PC-3 prostate. Moreover, the growth in the experiment on SK-MEL-5 melanoma was 101%; in the experiment with UACC-62 melanoma, 98.7%; with SK-MEL-28 melanoma, 106%; in the experiment with SK-MEL-2 melanoma it was 107%; in the experiment with EKVX NSCLC it was 105%; with SN12C renal it was 98.4%. Also, the growth was 90.2% in the experiment on UO-31 renal; 100% with TK-10 renal; 102% in the experiment with ACHN renal; 97.2% with CAKI-1 renal; 105% in the experiment on A498 renal; 102% with CCRF-CEM leukemia. In the experiment with MOLT-4 leukemia, the growth was 109%.
Take `C=C(c1ccc(N(C)C)cc1)c1ccc(N(C)C)cc1`: the growth was 6.8% (active) with HCT-15 colon; -31.6% (active) in the experiment on HT29 colon; -14.5% (active) in the experiment with SNB-75 CNS; 20.6% with SNB-19 CNS; 3.57% (active) in the experiment on U251 CNS; 25.7% in the experiment with PC-3 prostate. The growth in the experiment on SK-MEL-5 melanoma was -0.97% (active); in the experiment with UACC-62 melanoma, -8.67% (active); in the experiment with SK-MEL-28 melanoma, 31.5%; in the experiment on SK-MEL-2 melanoma it was -8.02% (active); in the experiment with EKVX NSCLC it was 6.55% (active); with SN12C renal, 1.84% (active). The growth in the experiment with UO-31 renal is 28.8%; in the experiment with TK-10 renal, 58.2%; in the experiment with ACHN renal it was 36.1%; with CAKI-1 renal, 22.2%; with A498 renal it was 78.8%; with CCRF-CEM leukemia it was -14.1% (active). Further, the growth with MOLT-4 leukemia was 5.78% (active).
For `COc1cc(OC)c(NC(=O)C(Sc2nc(C)cc(C)c2C#N)c2ccccc2)cc1Cl` (stereo not drawn), the growth in the experiment with HCT-15 colon was 97.7%; in the experiment with HT29 colon it was 107%; in the experiment with SNB-75 CNS it was 27.4%; with SNB-19 CNS it was 94.1%; in the experiment on U251 CNS, 87.3%; in the experiment on PC-3 prostate it was 102%. Also, the growth with SK-MEL-5 melanoma is 102%; with UACC-62 melanoma, 94.6%; in the experiment on LOX IMVI melanoma it was 89.6%; in the experiment with SK-MEL-28 melanoma it was 105%; in the experiment on UO-31 renal it was 102%; in the experiment with TK-10 renal it was 96.3%. The growth is 85.8% in the experiment with ACHN renal; 94.6% with CAKI-1 renal; 111% with A498 renal; 99.4% in the experiment on CCRF-CEM leukemia; 90.9% in the experiment on MOLT-4 leukemia.
For `CC(=O)OCC1CCC(COC(C)=O)CC1` (stereo not drawn), the growth in the experiment on HCT-15 colon was 95%; in the experiment on HT29 colon it was 68.6%; in the experiment on SNB-75 CNS, 87.4%; with SNB-19 CNS it was 109%; with U251 CNS it was 105%; with PC-3 prostate, 111%. Further, the growth in the experiment on SK-MEL-5 melanoma is 103%; in the experiment on UACC-62 melanoma, 97.7%; in the experiment with LOX IMVI melanoma, 94%; in the experiment with SK-MEL-2 melanoma it was 89.8%; with EKVX NSCLC, 94.3%; in the experiment with SN12C renal, 110%. In addition, the growth in the experiment with UO-31 renal is 91.9%; in the experiment on TK-10 renal, 89.1%; in the experiment on A498 renal it was 109%; in the experiment with CCRF-CEM leukemia it was 115%; in the experiment on MOLT-4 leukemia, 93.1%.
Turning to `Cn1c(=O)[nH]c2ccccc2c1=O`, the growth in the experiment on HCT-15 colon was 101%; with HT29 colon it was 98.4%; in the experiment with SNB-75 CNS, 91%; in the experiment with SNB-19 CNS, 94.3%; in the experiment on U251 CNS it was 93.6%; in the experiment with PC-3 prostate, 130%. Further, the growth with SK-MEL-5 melanoma is 101%; in the experiment with UACC-62 melanoma it was 102%; with SK-MEL-28 melanoma, 117%; in the experiment with SK-MEL-2 melanoma it was 111%; in the experiment on EKVX NSCLC, 71.6%; with SN12C renal it was 96.4%. Also, the growth in the experiment with UO-31 renal is 95.5%; in the experiment on TK-10 renal, 94.3%; with ACHN renal it was 105%; in the experiment with CAKI-1 renal, 85.3%; with A498 renal, 129%; in the experiment with CCRF-CEM leukemia it was 108%. In the experiment with MOLT-4 leukemia, the growth is 122%.
Take `CC(C)c1ccccc1NC(=O)N1CCC(C(C)C)CC1`: the growth in the experiment with HCT-15 colon was 110%; with HT29 colon, 107%; with SNB-75 CNS, 89.3%; in the experiment with SNB-19 CNS it was 107%; in the experiment on U251 CNS it was 98.1%; in the experiment with PC-3 prostate, 97.9%. The growth is 97.4% in the experiment on SK-MEL-5 melanoma; 105% with UACC-62 melanoma; 103% in the experiment on LOX IMVI melanoma; 106% with SK-MEL-28 melanoma; 106% with SN12C renal; 85.6% in the experiment on UO-31 renal. For the same molecule, the growth in the experiment on TK-10 renal is 127%; in the experiment on CAKI-1 renal it was 92.3%; in the experiment on CCRF-CEM leukemia, 101%; in the experiment on MOLT-4 leukemia, 90.8%.
On to `Oc1ccc2ccccc2c1CN1CCOCC1`, for which the growth with HCT-15 colon is 107%; in the experiment with HT29 colon, 110%; with SNB-75 CNS it was 95.6%; in the experiment on SNB-19 CNS, 110%; in the experiment on U251 CNS it was 110%; in the experiment on PC-3 prostate, 99.9%. Also, the growth with SK-MEL-5 melanoma was 113%; in the experiment on UACC-62 melanoma it was 111%; in the experiment on LOX IMVI melanoma it was 115%; in the experiment on SK-MEL-2 melanoma, 103%; with EKVX NSCLC, 113%; in the experiment with SN12C renal, 107%. Moreover, the growth is 74.6% in the experiment on UO-31 renal; 123% in the experiment with TK-10 renal; 103% with ACHN renal; 94.6% in the experiment on CAKI-1 renal; 112% in the experiment on A498 renal; 95.3% in the experiment with CCRF-CEM leukemia. Also, the growth with MOLT-4 leukemia was 99.6%.
